Measurements as given in PubChem BioAssay.
Values joined by “and” are separate entries in the source; they are usually repeats but may differ in a detail not shown here. Equal entries are not always repeated. A number with no mark means an inactive call. The rule behind the calls is not given here.

Biological target: Pantothenate synthetase (Mycobacterium tuberculosis (strain ATCC 25618 / H37Rv)) (UniProt P9WIL5)
Experiment: Coupled enzyme confirmation of inhibitors against recombinant Mtb PanC (AID 375);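 note: 0% = full reaction with vehicle and 100% = no enzyme background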
Conditions: coupled enzyme assay; at 10 µM, hits give high values

Sequence of Pantothenate synthetase (Mycobacterium tuberculosis (strain ATCC 25618 / H37Rv)) (P9WIL5 whole entry, looked up): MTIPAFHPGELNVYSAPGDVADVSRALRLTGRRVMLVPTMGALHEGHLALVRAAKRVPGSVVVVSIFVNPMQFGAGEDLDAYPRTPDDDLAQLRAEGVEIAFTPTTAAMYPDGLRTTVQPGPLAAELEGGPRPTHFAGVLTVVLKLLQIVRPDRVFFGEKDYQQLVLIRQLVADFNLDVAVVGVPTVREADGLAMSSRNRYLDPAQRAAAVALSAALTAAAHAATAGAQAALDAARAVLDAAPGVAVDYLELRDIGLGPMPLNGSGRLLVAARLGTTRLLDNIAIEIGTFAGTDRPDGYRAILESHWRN

CCC(C)(C(=O)NC1CCCCC1)N(Cc1ccco1)C(=O)c1cnccn1 (configuration not stated)
inhibition: 3%

CC(C)(C)NC(=O)Nc1ccccc1C(N)=O
inhibition: 5%

CCOC(=O)C1CCCN(C(=O)c2cc3c(-c4cccc(OC)c4)nn(C)c3s2)C1 (configuration not stated)
inhibition: 0%

O=C(Nc1ccc(F)cc1F)NC1CC(=O)N(Cc2ccccc2)C1 (configuration not stated)
inhibition: 1%

O=C(/C=N/O)NCc1ccncc1
inhibition: 1%

N#Cc1c(N)n(CCOC(=O)c2cccc(Br)c2)c2nc3ccccc3nc12
inhibition: 3%

Cc1cc(=O)[nH]c(SCc2nc3ncccn3c2Br)n1
inhibition: 11%

Cc1ccc(-c2cc(C(F)F)nc(NCc3cccnc3)n2)cc1
inhibition: 0%

COc1ccc(-c2nn3c(-c4cccc(C)c4)nnc3s2)cc1OC
inhibition: 4%

CN(C(=O)c1c(Cl)nc2sccn12)C1CCCCC1
inhibition: 0%

CCOC(=O)C1CCN(c2c(NCCCN(CC)c3ccccc3)c(=O)c2=O)CC1
inhibition: 0%

c1ccc(CN(CC2=NCCN2)c2ccccc2)cc1
inhibition: 0% and 2%

CN1CCN(/C=N/c2sc3c(c2C#N)CCCCC3)CC1
inhibition: 4%

N#Cc1c(-c2ccccc2)nc(SCc2nc(N)nc(N3CCCCC3)n2)[nH]c1=O
inhibition: 9%

O=S(=O)(c1ccccc1)N(Cc1nc(-c2ccccc2)no1)C1CCCCC1
inhibition: 0%

N#Cc1nc(-c2ccco2)oc1NCCc1ccccc1
inhibition: 0%

O=C(NC1(C(F)(F)F)NC(=O)N(Cc2ccco2)C1=O)c1cccnc1 (configuration not stated)
inhibition: 11%

CCOc1ccc(C(C)=O)cc1COc1ccc(-n2cnnn2)cc1
inhibition: 13%

Fc1ccc(C(c2ccc(F)cc2)N2CCN(C/C=C/c3ccccc3)CC2)cc1
inhibition: 0%

CC(C)CC(OC(=O)c1cccs1)C(=O)NCc1ccco1 (configuration not stated)
inhibition: 0%

Cc1ccc2nc(NC(=O)C3CCCN(S(=O)(=O)c4cccc5nonc45)C3)sc2c1 (configuration not stated)
inhibition: 1%

CC1CCN(CC(O)COC2CCC(C(C)(C)C)CC2)CC1 (configuration not stated)
inhibition: 0%

Cc1nc2sc(C(c3cccs3)N3CCOCC3)c(O)n2n1 (configuration not stated)
inhibition: 0%

COc1ccc2oc(C)c(C(=O)Cn3ccnc3)c2c1
inhibition: 0%

O=C(c1ccco1)N1CCN(c2nc(C(F)(F)F)nc3c2nnn3Cc2ccccc2)CC1
inhibition: 0%

CC(C)c1nccn1S(=O)(=O)c1cc(Cl)ccc1Cl
inhibition: 0%

COc1ccc(-n2c(Cc3cccn3C)nnc2SCC(=O)Nc2cccc(C)c2C)cc1
inhibition: 0%

Cn1c(C(=O)N2CCN(C(=O)c3ccco3)CC2)cc2c(=O)n3ccccc3nc21
inhibition: 9%

CN(C)c1ccc(C(=O)OCC(=O)NC2CCCCC2)cc1
inhibition: 0%

COCCN1C(=O)C(=O)/C(=C(/O)c2ccc(OC(C)C)cc2)C1c1cccnc1 (configuration not stated)
inhibition: 0%

CCOC(=O)CSc1nc2sc(C)c(C)c2c(=O)[nH]1
inhibition: 0%

CCC(NC(C)C)C(O)c1ccc(O)c(O)c1 (configuration not stated)
inhibition: 0%

O=C(O)C1CCCN1c1ncnc2c1oc1ccccc12 (configuration not stated)
inhibition: 0%

NC(=O)c1nsnc1-c1ccccc1O
inhibition: 2%

CCOC(=O)c1[nH]c(C)c(C(=O)Nc2cc(OC)ccc2OC)c1C
inhibition: 0%

COc1cc(C(=O)N2CCC(NC(=O)C(Cc3ccc(C)cc3)NC(C)=O)CC2)cc(OC)c1OC (configuration not stated)
inhibition: 3%

CCOc1ncccc1C(=O)Nc1ccc2c(C)cc(=O)oc2c1
inhibition: 7%

C[C@]12CCC(=O)C=C1CC[C@@H]1[C@@H]2C(=O)C[C@@]2(C)[C@H]1CC[C@]2(O)C(=O)CO
inhibition: 0%

CCNC(=O)N(C)c1nncnc1C(=O)NC
inhibition: 0%

COc1cc(C(=O)N2CCN(C(=O)CC(C)C)CC2)cc(OC)c1OC
inhibition: 0%

Cc1ccc(-n2c(-c3ccncc3)nnc2-c2cccs2)cc1
inhibition: 1%

CN(C)c1cccc2c(S(=O)(=O)Nc3ccccn3)cccc12
inhibition: 1%

O=C(NCCCN1CCCC1=O)c1cccnc1
inhibition: 4%

Cc1cc(=O)[nH]c(=S)n1-c1ccccc1
inhibition: 17%

COc1ccccc1NC(=O)N1c2ccc(F)cc2CCC1C (configuration not stated)
inhibition: 8%

CC(C)(C)c1cc(C(=S)N2CCN(CCO)CC2)cc(C(C)(C)C)c1O
inhibition: 5%

CCOc1ccc(C2C(C(=O)OC)=CN(CCOC)C=C2C(=O)OC)cc1
inhibition: 4%
